Methyltransferases: Primary Screen for Target Class Profiling of Small Molecule Inhibitors of Methyltransferases; 3.9% of 25,000 active; AID 1745853, 2022; calls only at 40 µM; purified enzyme, MTase-Glo SAH luminescence; hits give low values; call rule not given here
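Each enzyme was reacted with SAM and its substrate, with compounds tested once at 40 uM; SAH formed was read by MTase-Glo luminescence.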
MTase-Glo ctr: inhibits MTase-Glo coupling enzymes without methyltransferase; shares compounds with Methyltransferases; MTase-Glo coupled enzymes, SAH conversion luminescence, no MTase; Potency, µM (titrated, usually from 57.3 µM), inactives show top-dose activity change, negative = inhibition, most hits filed as inhibitors; 6% of 180 active; AID 1745851; active = well fitted inhibition curve with a large enough effect; also: potency is read from the fitted curve at half-maximal effect
An asterisk follows results filed as active; i = inactive; ? = inconclusive; + = active, no number; ! = not confirmed by another sample; [ ] = dose if it differs, or a comment. The full list was thinned out, with hits kept by preference. % is scaled to controls: 0 for no effect and ±100 for the full control effect.

SMILES	Methyltransferases	others
CC1(C)CC[C@]2(C(=O)OC3OC(CO)C(O)C(O)C3O)CC[C@]3(C)C(=CCC4[C@@]5(C)C[C@@H](O)[C@H](OC6OC(C(=O)O)C(O)C(O)C6O)C(C)(C)C5CC[C@]43C)[C@@H]2C1 (stereo partly drawn)	i
COc1ccc(CN2C(=O)CSc3c(c4ccccc4n3C)C2C(=O)NCc2ccccc2)cc1 (stereo not drawn)	i
COc1cc(F)ccc1-c1cc(-c2ccc(=O)[nH]c2)c2cncn2c1	+	MTase-Glo ctr=?
CC(C)CCN1C(=O)c2cc3sccc3n2CC1(C)C(=O)NC1CCCCC1C (stereo not drawn)	i
COc1ccc(OC)c2c1cc1n2CC(C)(C(=O)NC2CCCCC2)N(Cc2ccc(C)cc2)C1=O (stereo not drawn)	i
CC1CCCC(NC(=O)C2(C)Cn3c(cc4sccc43)C(=O)N2Cc2cccc(Cl)c2)C1C (stereo not drawn)	i
CC(C)=CC/C=C(\C)[C@H]1CC[C@]2(C)[C@@H]1[C@H](O)C[C@@H]1[C@@]3(C)CC[C@H](O)C(C)(C)[C@@H]3[C@@H](O[C@@H]3O[C@H](CO)[C@@H](O)[C@H](O)[C@H]3O)C[C@]12C	i
Cc1ccc(Cn2nc3n(CC(C)C)c(=O)c4ccccc4n3c2=O)cc1	i
O=C(CSc1nnc2n(CCc3ccccc3)c(=O)c3ccccc3n12)NCc1ccccc1	i
COc1cccc(CN2C(=O)c3cc4sccc4n3CC2(C)C(=O)NC2CCC(C)CC2)c1 (stereo not drawn)	i
Cc1ccc(C(=O)Cn2nc3n(CCCOC(C)C)c(=O)c4ccccc4n3c2=O)cc1	i
CN1CC2(CCN(C(=O)c3cccn3C)CC2)CC(c2ccccc2)C1=O (stereo not drawn)	i
CC(C)CCNC(=O)C1(C)Cn2c(cc3ccccc32)C(=O)N1C1CCN(Cc2ccccc2)CC1 (stereo not drawn)	i
Cc1noc(C)c1-c1cc(-c2ccc(CN(C)C)cc2)cn2cncc12	+	MTase-Glo ctr=-17%[85.7 µM]
CN(Cc1cccs1)Cc1cccn1C	i
COc1ccccc1CNC(=O)Cn1ccc2cc(S(=O)(=O)N3CCCCC3)ccc21	i
CC1(C(=O)NC2CCCCCC2)Cn2c(nc3ccccc32)C(=O)N1Cc1ccccc1Cl (stereo not drawn)	i
CN(C)c1nc2c(c(N3C[C@@H](CN4CCCC4)[C@@H](CO)C3)n1)CCCC2	+	MTase-Glo ctr=14µM*
CN1CCc2cc(Cl)c(O)cc2[C@@H](c2ccccc2)C1	i
CNC(=O)NCCc1ncc(C)n1C1CCCCCCC1	+	MTase-Glo ctr=0%
Cc1ccccc1Cn1nc2n(C(C)C)c(=O)c3ccc(C(=O)NC(C)C)cc3n2c1=O	i
COc1ccc(CN2CCc3nc(C(=O)NCCOc4ccccc4)oc3CC2)cn1	i
CN(C)CC1(O)CCC2(CCN(C(=O)c3cccn3C)CC2)CC1	+	MTase-Glo ctr=5.4µM*
CC(=O)N1CCc2cc(Br)c(S(=O)(=O)NCCN3CCN(c4ccccc4F)CC3)cc21	i
CC1CCC(NC(=O)C2(C)Cn3c(cc4sccc43)C(=O)N2Cc2ccc(OC(C)C)cc2)CC1 (stereo not drawn)	i
SMILES	Methyltransferases	others
Cc1noc2c(-c3cnn(C)c3)cc(-c3cccnc3)nc12	i
O=C(Cc1ccsc1)Nc1ccc2c(N3CCCC3)ncnc2c1	+	MTase-Glo ctr=0%
CCCOc1ccc(CN2C(=O)c3cc4oc(C)cc4n3CC2(C)C(=O)NC2CCCCCC2)cc1 (stereo not drawn)	i
CCOC(=O)Cc1ccc(NC(=O)N2Cc3c(sc4c3CCCC4)-n3cccc3C2c2ccccc2)cc1 (stereo not drawn)	i
Cc1ccc(NC(=O)N2CCn3c(C)ccc3C2C(C)C)c(C)c1 (stereo not drawn)	i
O=C(Nc1cnc(Cl)nc1)c1ccc(F)c(F)c1	i
C=CCn1c(=O)c2ccc(C(=O)NC(C)C)cc2n2c(=O)n(CC(=O)Nc3ccccc3)nc12	i
COc1cccc(NC(=O)c2cc3n(n2)CC(C)(C(=O)NC2CCCCCC2)N(C)C3=O)c1 (stereo not drawn)	i
CCCn1c(=O)c2ccc(C(=O)NC(C)C)cc2n2c(SCC(=O)c3ccccc3)nnc12	i
CN(Cc1ccccc1)C(=O)CN(C)S(=O)(=O)c1ccc2[nH]c3c(c2c1)CCCC3	i
Cc1cc(NC(=O)N2CCn3cccc3C2C(C)C)ccc1Br (stereo not drawn)	i
Cc1ccccc1CN1C(=O)c2cc3occc3n2CC1(C)C(=O)NC1CCCCCCC1 (stereo not drawn)	i
OCC1(Cc2ccccc2)CCCN(Cc2cn[nH]c2-c2ccc(F)cc2)C1 (stereo not drawn)	+	MTase-Glo ctr=2%
COc1ccc(NC(=O)Cn2nc3n(Cc4ccc(F)cc4)c(=O)c4ccccc4n3c2=O)cc1OC	i
Cc1ccc(Cn2c(=O)c3ccc(C(=O)NCC(C)C)cc3n3c(=O)n(Cc4cccc(F)c4)nc23)cc1	i
CC(C)CNC(=O)c1ccc2c(=O)n(Cc3ccccc3)c3nn(Cc4ccc(F)cc4)c(=O)n3c2c1	i
COc1ccc(NC(=O)CN(C)S(=O)(=O)c2ccc3[nH]c4c(c3c2)CCCC4)cc1	i
CCCCN(C)C(=O)c1c(C)sc2ccn(CCC)c(=O)c12	+	MTase-Glo ctr=-1%
C=C1CC[C@H]2C(=C)CC[C@H]3C(=C)C(=O)O[C@@H]3[C@@H]12	i
COc1cccc(CNC(=O)N2Cc3c(sc4c3CCCC4)-n3cccc3C2c2ccccc2)c1 (stereo not drawn)	i
CC1(C(=O)NC2CCCCCCC2)Cn2c(cc3occc32)C(=O)N1C1CCCC1 (stereo not drawn)	i
Fc1ccc2c(c1)C1C=CCC1C(c1ccc(Cl)cc1)N2 (stereo not drawn)	i
CC1CCCCN1CCCNC(=O)c1cc2c(s1)CN(C1CCCC1)C2 (stereo not drawn)	+	MTase-Glo ctr=2%
Oc1ccc(Nc2nc(-c3ccc(Cl)cc3)cs2)cc1	i
CCCN1C(=O)c2cc3occc3n2CC1(C)C(=O)NC1CCC(C)CC1 (stereo not drawn)	i
SMILES	Methyltransferases	others
CCOC(=O)c1cnc2ccc(Br)cc2c1Nc1cccc(C(C)=O)c1	i
COc1ccc2cc3n(c2c1)CC(C)(C(=O)NC1CCCC1)N(CCCc1ccccc1)C3=O (stereo not drawn)	i
COC(=O)C1=COC(OC2OC(CO)C(O)C(O)C2O)C2C1C=CC2(O)CO (stereo not drawn)	i
CC(=O)OC(C)C(C)(O)C(=O)O[C@@H]1CC[C@]2(C)CC(=O)C(=C(C)C)C[C@H]2[C@]1(C)OC(C)=O (stereo partly drawn)	i
CN1CCC(N2C[C@@H]3C[C@H]2C(=O)N(CC2CC2)c2ccccc2O3)CC1	+	MTase-Glo ctr=-5%[85.7 µM]
C[C@@H](OC(=O)/C=C/c1ccc(O)cc1)C1=C[C@]2(C=C[C@@H]3C(C(=O)O)=CO[C@@H](O[C@@H]4O[C@H](CO[C@@H]5O[C@H](CO)[C@@H](O)[C@H](O)[C@H]5O)[C@@H](O)[C@H](O)[C@H]4O)[C@@H]32)OC1=O	i
CCOC(=O)c1cc2n(n1)CC(C)(C(=O)NC1CCCC1)N(c1cc(Cl)ccc1C)C2=O (stereo not drawn)	i
COc1ccc(-c2cc3c(cn2)CN(CCc2ccccc2)CCN3)cc1OC	+	MTase-Glo ctr=?

Bioassay records from PubChem.
